Screens from PubChem.
Sampled rows, rich in hits. Any-hit rate of the full collection: about 18%.
TDP1 block: qHTS Assay for Inhibitors of Tyrosyl-DNA Phosphodiesterase (TDP1) | 350,000 tested, 0.28% active | Potency, µM (doses to about 130 µM), most hits filed as inhibitors | Tyrosyl-DNA phosphodiesterase 1 (Homo sapiens), Q9NUW8 | recombinant TDP1, AlphaScreen DNA substrate cleavage; note: nearly all actives have a fitted effect of over 40% in size
Target sequence (Q9NUW8 whole entry, looked up): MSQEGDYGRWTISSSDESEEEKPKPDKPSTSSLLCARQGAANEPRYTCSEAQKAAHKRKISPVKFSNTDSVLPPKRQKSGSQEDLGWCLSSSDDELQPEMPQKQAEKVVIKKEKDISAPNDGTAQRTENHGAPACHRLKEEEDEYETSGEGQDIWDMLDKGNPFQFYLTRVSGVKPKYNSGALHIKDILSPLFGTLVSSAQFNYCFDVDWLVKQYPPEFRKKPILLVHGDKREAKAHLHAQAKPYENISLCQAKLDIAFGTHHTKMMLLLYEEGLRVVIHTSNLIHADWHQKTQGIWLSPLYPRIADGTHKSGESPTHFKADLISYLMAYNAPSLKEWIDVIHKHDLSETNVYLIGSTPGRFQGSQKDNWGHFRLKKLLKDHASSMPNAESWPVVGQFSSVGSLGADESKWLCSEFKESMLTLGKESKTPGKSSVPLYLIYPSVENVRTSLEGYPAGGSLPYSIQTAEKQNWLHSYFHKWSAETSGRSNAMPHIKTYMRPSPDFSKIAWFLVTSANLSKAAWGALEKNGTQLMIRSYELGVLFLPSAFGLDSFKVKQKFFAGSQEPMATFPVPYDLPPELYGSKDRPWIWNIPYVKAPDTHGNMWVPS
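Recombinant human Tdp1 (E. coli-expressed, 1 nM final) preincubated with compounds 15 min at room temperature, then 5'-biotin/3'-phosphotyrosine-FITC DNA substrate (15 nM final) added for 5 min. AlphaScreen beads (10 ug/ml final) added 10 min; cleavage lowers signal.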
TDP1 cell noCPT: qHTS for Inhibitors of human tyrosyl-DNA phosphodiesterase 1 (TDP1): qHTS in cells in absence of CPT | DT40 Tdp1-/- hTDP1 cells, no CPT, ATP luminescence, 48 h | Potency, µM (top dose mostly 46.2 µM), usual class: inhibitors | 420,000 tested, 15% active; note: nearly all actives have a fitted effect of over 55% in size
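Readout: luminescence from CellTiter-Glo after 30 min in the dark at RT. Cells: DT40 Tdp1-/- with stable hTDP1, 400/well. Exposure: compounds alone, ≥48 hr, 37 °C.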
HepG2 viability: qHTS for Inhibitors of TGF-b: Cytotox Counterscreen; HepG2 CAGA-GFP viability, ATP luminescence, 18 h; Potency, µM (highest dose often 46.1 µM), hits mostly cytotoxic; AID 588856, 2011; 410,000 tested, 0.76% active
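CellTiter-Glo luminescence gave cytotoxicity after 18 hours at 37 degrees C. The cells were HepG2 CAGA-GFP in 1% FBS DMEM, stimulated with 500 pg/mL TGF-beta after compound addition. %Activity was normalised to no-cell wells (complete cell-killing) and DMSO (no toxicity), and curves were fitted and classified.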
IL-1B inflam inh: qHTS for Inhibitors of Inflammasome Signaling: IL-1-beta AlphaLISA Primary Screen; THP-1 LPS/ATP IL-1B secretion, AlphaLISA, 16 h; active compounds read low; AID 743279, 2014; 360,000 tested, 4.7% active; activity change, % at 57.5 µM; in the data active = activity change below about -50%; inconclusive = mostly about -30% to -49%
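THP-1 cells pretreated 1 hr with compounds (up to 57.5 uM final), then stimulated with LPS (250 ng/mL final) plus ATP (1.25 mM final); secreted IL-1B measured by AlphaLISA after 16 hr, decreased signal indicating inhibition.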
TDP1 cell CPT: qHTS for Inhibitors of human tyrosyl-DNA phosphodiesterase 1 (TDP1): qHTS in cells in presence of CPT; chicken DT40 Tdp1-/-;hTDP1 cells + 20 nM CPT, ATP luminescence, 48 h; Potency, µM (highest dose often 46.2 µM), usual class: inhibitors; 420,000 tested, 12% active; AID 686979, 2013; note: nearly all actives have a fitted effect of over 55% in size
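Chicken DT40 Tdp1-/- cells complemented with human TDP1, 400 cells/well, exposed to compounds plus 20 nM camptothecin for at least 48 h at 37 C; viability read as ATP content by CellTiter-Glo luminescence.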
TGFb inhibitor: qHTS for Inhibitors of TGF-b | Potency, µM (doses to about 46.1 µM), usual class: inhibitors | HepG2 CAGA-GFP TGF-b/SMAD3 reporter, GFP fluorescence, 18 h; TGF-beta stimulated, 500 pg/mL final | 410,000 tested, 1.2% active; note: nearly all actives have a fitted effect of over 65% in size
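Read-out: total well GFP (ex488/em500-530) summed from mean per-cell fluorescence. Cells: HEPG2 CAGA-GFP, 1% FBS DMEM, 18 h at 37 degrees C with 500 pg/mL final TGF-beta. Unstimulated wells served as the full-inhibition control; stimulated DMSO wells = 0%.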
A number is an active result; - = inactive; ? = inconclusive; . = no result shown; [ ] = remark or other dose. Unless noted, calls come from the whole dose curve; as a rule, active = well fitted curve in the direction sought with a large enough effect; inconclusive = small, poorly fitted or top-dose-only effect, or another doubt; inactive = no such curve, though single readings can be large; an effect the other way counts as inactive or inconclusive.

SMILES	TDP1 block	TDP1 cell noCPT	HepG2 viability	IL-1B inflam inh	TDP1 cell CPT	TGFb inhibitor
CCN(C(=O)CCc1nc(-c2ccc(OC)cc2)no1)c1cc(OC)ccc1OC	-	?	-	-	?	?
O=C(Nc1ccc(F)cc1)c1ccccc1F	-	-	-	-	-	-
CCOc1cc(C(=S)N2CCCC2)ccc1O	.	-	-	-	-	-
O=C(/C=C/c1cccc([N+](=O)[O-])c1)NC(=S)Nc1ccc(CN2CCOCC2)cc1	-	18µM	-	-94	16µM	-
O=C(/C=C/c1cccc(F)c1)OCC(=O)N1CCc2ccccc21	-	-	-	-	-	-
Cc1ccc(C(=O)CSc2nnc3ccc4ccccc4n23)cc1	-	16µM	-	.	?	?
COc1ccccc1C1CN(CCNC(=O)c2cscn2)Cc2ccccc2O1 (stereo not drawn)	.	?	.	.	-[9.04 µM]	.
CC1=CCC(C(=O)O)C(C(=O)Nc2ccc(-c3nc4ccc(C)cc4s3)cc2)C1 (stereo not drawn)	25µM	-	-	-	-	-
COc1ccccc1CNc1ccc(Br)cn1	.	?	-	-	-	-
COC(=O)c1cccnc1NC(=S)NNC(=O)c1ccncc1	-	-	-	-	-	-
CCc1cnc2c(c1SCC(=O)c1ccc(Cl)cc1)c(=O)n(C)c(=O)n2C	-	21µM	-	.	13µM	-
Cc1cc(C)nc(Nc2n[nH]c(COc3cccc4ccccc34)n2)n1	-	3.3µM	-	-	2.9µM	-
CCCn1ccc2c(OCC(=O)Nc3ccc(C(F)(F)F)cc3)cccc2c1=O	-	?	-	.	-	-
N#CC(C#N)=Cc1cccn1-c1ccc(C(=O)O)cc1	3.2µM	-	-	-	-	?
Oc1c(Cl)cc(Cl)cc1Sc1cc(Cl)cc(Cl)c1O	-	23.1µM	.	.	?	.
O=C(c1ccc([N+](=O)[O-])s1)N1CCN(c2ccccn2)CC1	-[0.0935 µM]	15µM	-	-	23µM	?
O=C(/C=C/c1cccc([N+](=O)[O-])c1)Nc1cccc(NC(=O)c2ccco2)c1	-	16µM	-	-95	?	-
COCCCNC(=O)C1CCN(c2nn3cc(-c4ccc(F)cc4)nc3s2)CC1	-	?	-	.	?	-
Cc1cc(Br)ccc1NC(=O)c1c(C)oc2ncnc(N3CCCCC3)c12	-	16µM	-	.	16µM	-
CCC(C)c1ccc(OCC(=O)Nc2cccc(-c3nc4ncccc4o3)c2)cc1 (stereo not drawn)	-	16µM	-	.	-	?
O=C(Cn1cnc2cc([N+](=O)[O-])ccc2c1=O)Nc1ccccc1-c1ccccc1	-	?	-	-	23µM	?
Cc1onc(-c2c(F)cccc2Cl)c1C(=O)OCC(=O)Nc1cccc(S(=O)(=O)N(C)C)c1	.	?	7.1µM	-	?	?
Cc1cccc(C)c1NC(=O)CCSCCc1ccccn1	-	-	-	.	-	-
CCCCCCn1c(N2CCCC2)nc2c1c(=O)n(C)c(=O)n2C	-	18µM	-	-	?	-
COc1cc2ccccc2cc1C(=O)N/N=C/c1cccnc1	-	?	-	-	15µM	-
SMILES	TDP1 block	TDP1 cell noCPT	HepG2 viability	IL-1B inflam inh	TDP1 cell CPT	TGFb inhibitor
Cc1nc2c(cnn2-c2ccccc2Cl)c(=O)n1-c1ccc(N2CCC(C)CC2)cc1	-	?	-	?	16µM	-
CCCCNc1cc(=O)n(C)c(=O)n1C	-	-	-	-	-	-
COC(=O)c1ccc(/C=C/C(=O)O)cc1	-	-	-	-	-	-
CCOc1ccc(NC(=O)C2CCCN(S(=O)(=O)c3ccc4c(c3)CC(C)N4C(C)=O)C2)cc1 (stereo not drawn)	-	-	-	-	?	-
CCN1CCN(c2cc(C)c3cc(NC(=S)N4CC(C)CC(C)C4)ccc3n2)CC1 (stereo not drawn)	-	?	-	-89	?	-
Cc1ccc(NC2=C(Cl)C(=O)OC2OC(C)C)cc1 (stereo not drawn)	-	-	-	-	-	-
Cc1ccc(/C(N)=N/OC(=O)N2CCOCC2)cc1	-	?	-	-	18µM	-
CCc1ccc2oc(-c3cc(NC(=O)c4cc([N+](=O)[O-])ccc4N4CCOCC4)ccc3Cl)nc2c1	-	?	-	.	?	?
O=C(CCN1CCN(CCO)CC1)Nc1cccc(Br)c1	-	-	-	-	-	-
CCOC(=O)CNS(=O)(=O)c1cc(-c2nn(C)c(=O)c3ccccc23)ccc1C	50µM	?	-	-92	?	-
CCC[C@H](CN[C@@H](CNC)[C@H](C)CC)NCCc1cc(C(F)(F)F)cc(C(F)(F)F)c1	.	3.3µM	22µM	-100	12µM	16µM
COc1ccc(CC(=O)N2CCN(C(=O)Cc3ccc(OC)c(OC)c3)CC2)cc1OC	.	-	-	-	-	-
CCn1cc(CN2CCCC(C(=O)c3ccc(-c4ccccc4)c(F)c3)C2)cn1 (stereo not drawn)	.	23.1µM	-	-81.3	18.4µM	?
O=C(COC(=O)/C=C/c1ccc2c(c1)OCO2)NCc1ccc(F)cc1	.	21µM	-	-	23µM	-
CCc1cnc2c(c1SCc1ccccc1C)c(=O)n(C)c(=O)n2C	-	?	-	.	-	?
Cc1cc(C)c2nc(N(CCCN(C)C)C(=O)c3ccc4c(c3)CCCC4)sc2c1	-	10.3µM	-	-77.8	20.6µM	?
COc1ccc(CCNC(=O)CSc2nc3ccccc3nc2Cc2ccc(C)cc2)cc1OC	-	?	-	.	-	-
CCCO/N=C1/C(=O)N(c2ccccc2)c2ccccc21	-	23µM	-	?	13µM	-
CC(C)Oc1ccc(C(=O)OCC(=O)NC2CCCCCC2)cc1	-	16µM	-	-	?	-
N#CC(c1ccc([N+](=O)[O-])cc1)C(CC(=O)c1ccccc1)c1ccccc1 (stereo not drawn)	.	16µM	-	?	?	?
O=C(CP(=O)(c1ccccc1)c1ccccc1)N/N=C/c1cc(Br)cc(Br)c1O	-	15µM	-	-	15µM	-
Cc1ccc(C)c(Cn2c3ccccc3c3cnn(CC(=O)NC4CCCCCC4)c(=O)c32)c1	-	13µM	-	.	?	-
